Reference: PubChem BioAssay (Tox21)
Records with an inconclusive call do not appear. Calls of active or inactive are those of the source. Calls follow the shape of the dose curve; as a rule, active = well fitted inhibition curve with a large enough effect in the repeat runs; inconclusive = weak or mixed curves, or effect the other way; inactive = no such curve, though single readings can be large or run the other way.

What follows are compounds tested against Androgen receptor (Homo sapiens) (UniProt P10275) (assay: qHTS assay to identify small molecule antagonists of the androgen receptor (AR) signaling pathway using the MDA cell line (AID 743042; also: nearly all actives have a fitted effect of over 55% in size)). Conditions: MDA-kb2 AR-luc, MMTV luciferase, R1881 antagonist, 16 h; series mostly up to 70.3 µM.
Androgen receptor (Homo sapiens), sequence (P10275 whole entry, looked up): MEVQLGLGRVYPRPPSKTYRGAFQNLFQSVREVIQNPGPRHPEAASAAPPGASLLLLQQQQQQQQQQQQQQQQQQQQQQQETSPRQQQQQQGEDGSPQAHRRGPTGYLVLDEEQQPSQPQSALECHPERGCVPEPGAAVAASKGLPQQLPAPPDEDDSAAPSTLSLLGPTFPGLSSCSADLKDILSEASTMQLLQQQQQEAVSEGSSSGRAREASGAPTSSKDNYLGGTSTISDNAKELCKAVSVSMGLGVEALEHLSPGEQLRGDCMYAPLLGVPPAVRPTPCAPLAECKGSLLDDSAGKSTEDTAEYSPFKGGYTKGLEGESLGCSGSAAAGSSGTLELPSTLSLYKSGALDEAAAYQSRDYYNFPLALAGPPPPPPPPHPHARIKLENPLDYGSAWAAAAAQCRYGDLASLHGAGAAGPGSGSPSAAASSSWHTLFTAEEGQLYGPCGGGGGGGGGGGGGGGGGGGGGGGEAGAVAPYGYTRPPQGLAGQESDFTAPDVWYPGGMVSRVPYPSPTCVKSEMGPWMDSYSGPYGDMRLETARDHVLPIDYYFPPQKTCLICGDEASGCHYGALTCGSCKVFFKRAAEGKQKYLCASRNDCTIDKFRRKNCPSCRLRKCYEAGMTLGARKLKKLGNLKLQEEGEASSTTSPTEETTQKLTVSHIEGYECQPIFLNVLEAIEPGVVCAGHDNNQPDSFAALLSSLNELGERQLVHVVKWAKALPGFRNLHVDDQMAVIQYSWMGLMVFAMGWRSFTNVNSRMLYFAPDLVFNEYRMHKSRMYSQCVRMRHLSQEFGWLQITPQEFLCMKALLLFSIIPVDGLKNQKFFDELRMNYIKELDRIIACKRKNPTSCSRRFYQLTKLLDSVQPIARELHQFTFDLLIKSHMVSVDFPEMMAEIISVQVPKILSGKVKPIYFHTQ
How it was run: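 Antagonist mode: compounds plus R1881 agonist added to MDA-kb2 AR-luc cells, incubated 16 h at 37C. Luciferase reporter luminescence quantified, with multiplexed CellTiter-Fluor readout for cell viability.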
For O=S(=O)(O)c1cccc(S(=O)(=O)O)c1, the outcome was “inactive”.
For Cc1nc2ccc(CN(C)c3ccc(C(=O)N[C@@H](CCC(=O)O)C(=O)O)s3)cc2c(=O)[nH]1, the outcome was “inactive”.
For CNC(=O)Nc1ccc(Cl)c(Cl)c1, the outcome was “inactive”.
